From the supplement of paper PMC10849652
Targets with a hit are over-represented here; the source holds about 7,900 in all. About 0.6% of all pairs of compound and target were hits. A number with no mark means an inactive call.

Tests used:
Experiment in all cases: log2 fold change, soluble protein after heating vs DMSO (PISA); higher = thermal stabilisation; K562 cells, 10 uM, 30 min; active = over 0.2 and 3.5 SD of the protein, either way, in both replicates (recomputed)
[1] = compound: CS(=O)(=O)c1ccc(-c2cnc(N)c(C(=O)Nc3ccccc3)n2)cc1
Summary of the method: (§1)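 Soluble protein was quantified by TMTpro 16plex LC-MS/MS after channel sums were equalised. It was obtained as the supernatant after 21,000xg for 90 min from pooled aliquots of K562 cells (2×10^6 cells/mL, 10 μM compound, 30 min) heated for 3 min across 48°C-58°C and extracted in PBS with 0.5% NP-40 at 4°C. Thermal stability values are relative to control samples and come from duplicates. They are given as log2 fold changes.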

[2] = compound: C[C@@H](Oc1cc(-c2cnn(C3CCNCC3)c2)cnc1N)c1c(Cl)ccc(F)c1Cl [crizotinib]
Summary of the method: as §1

[3] = compound: C[C@@H]1COCCN1C2=NC(=NC(=C2)C3(CC3)S(=O)(=O)C)C4=C5C=CNC5=CC=C4
Summary of the method: as §1

[4] = compound: C[C@H](C1=CC=C(C=C1)C(=O)NC2=C3C=CNC3=NC=C2)N
Summary of the method: as §1

[5] = compound: C[C@H](Nc1ncnc2nc[nH]c12)c1cc2cccc(Cl)c2c(=O)n1-c1ccccc1 [duvelisib]
Summary of the method: as §1

[6] = compound: Cc1cc(Nc2cc(CN3CCOCC3)c3nc(C)c(Cc4ccc(Cl)cc4F)n3n2)n[nH]1 [gandotinib]
Summary of the method: as §1

[7] = compound: Cc1cc(Nc2cc(N3CCN(C)CC3)nc(Sc3ccc(NC(=O)C4CC4)cc3)n2)n[nH]1 [tozasertib]
Summary of the method: as §1

[8] = compound: Cc1cc(SCc2sc(-c3ccc(C(F)(F)F)cc3)nc2C)ccc1OCC(=O)O
Summary of the method: as §1

[9] = compound: Cc1ccc(-n2nc(C(C)(C)C)cc2NC(=O)Nc2ccc(OCCN3CCOCC3)c3ccccc23)cc1 [doramapimod]
Summary of the method: as §1

[10] = compound: Cc1ccc(C(=O)N(CCCN)[C@@H](c2nc3cc(Cl)ccc3c(=O)n2Cc2ccccc2)C(C)C)cc1 [ispinesib]
Summary of the method: as §1

[11] = compound: Cc1ccc(NC(=O)c2ccc(CN3CC[C@H](N(C)C)C3)c(C(F)(F)F)c2)cc1Nc1nccc(-c2cncnc2)n1 [bafetinib]
Summary of the method: as §1

[12] = compound: Cc1cccc(CC(=O)N2CCc3c2ccc(-c2cn(C)c4ncnc(N)c24)c3F)n1
Summary of the method: as §1

[13] = compound: Cc1cn(-c2cc(NC(=O)c3ccc(C)c(Nc4nccc(-c5cccnc5)n4)c3)cc(C(F)(F)F)c2)cn1 [nilotinib]
Summary of the method: as §1

[14] = compound: Cc1nc(Nc2n[nH]c3c2CN(C(=O)N[C@H](CN(C)C)c2ccccc2)C3(C)C)c2sccc2n1
Summary of the method: as §1

[15] = compound: Cc1nc(Nc2ncc(C(=O)Nc3c(C)cccc3Cl)s2)cc(N2CCN(CCO)CC2)n1 [dasatinib]
Summary of the method: as §1

[16] = compound: Cc1ncc(-c2ccnc(Nc3ccc(S(C)(=O)=O)cc3)n2)n1C(C)C
Summary of the method: as §1

[17] = compound: Cn1cc(-c2ccc3c(c2)CCN3C(=O)Cc2cccc(C(F)(F)F)c2)c2c(N)ncnc21
Summary of the method: as §1

[18] = compound: Cn1cc(-c2ccc3nnc(C(F)(F)c4ccc5ncccc5c4)n3n2)cn1
Summary of the method: as §1

[19] = compound: FC(F)(F)c1ccc(/C=C/c2nc(COc3ccc(CCCCn4ccnn4)cc3)co2)cc1 [mubritinib]
Summary of the method: as §1

[20] = compound: Cn1cncc1[C@@](N)(c1ccc(Cl)cc1)c1ccc2c(c1)c(-c1cccc(Cl)c1)cc(=O)n2C [tipifarnib]
Summary of the method: as §1

Chain of UniProt Q99807 (Q99807 whole entry, looked up): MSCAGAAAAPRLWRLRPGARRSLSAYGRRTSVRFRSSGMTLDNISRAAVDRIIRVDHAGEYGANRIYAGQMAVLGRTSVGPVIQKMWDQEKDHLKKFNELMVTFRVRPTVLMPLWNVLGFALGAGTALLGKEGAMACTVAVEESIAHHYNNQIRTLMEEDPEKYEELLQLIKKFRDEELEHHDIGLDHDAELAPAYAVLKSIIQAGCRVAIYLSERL
Chain of UniProt Q96G28 (Q96G28 whole entry, looked up): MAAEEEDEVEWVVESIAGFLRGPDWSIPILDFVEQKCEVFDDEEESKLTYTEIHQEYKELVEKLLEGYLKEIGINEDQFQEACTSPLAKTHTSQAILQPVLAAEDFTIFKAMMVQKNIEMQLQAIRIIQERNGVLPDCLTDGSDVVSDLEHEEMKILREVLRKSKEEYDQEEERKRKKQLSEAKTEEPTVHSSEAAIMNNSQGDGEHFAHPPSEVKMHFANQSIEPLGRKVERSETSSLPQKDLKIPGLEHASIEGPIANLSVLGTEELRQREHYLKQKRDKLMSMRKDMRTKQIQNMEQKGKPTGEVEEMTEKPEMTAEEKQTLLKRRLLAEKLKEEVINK
Chain of UniProt Q96RR4 (Q96RR4 whole entry, looked up): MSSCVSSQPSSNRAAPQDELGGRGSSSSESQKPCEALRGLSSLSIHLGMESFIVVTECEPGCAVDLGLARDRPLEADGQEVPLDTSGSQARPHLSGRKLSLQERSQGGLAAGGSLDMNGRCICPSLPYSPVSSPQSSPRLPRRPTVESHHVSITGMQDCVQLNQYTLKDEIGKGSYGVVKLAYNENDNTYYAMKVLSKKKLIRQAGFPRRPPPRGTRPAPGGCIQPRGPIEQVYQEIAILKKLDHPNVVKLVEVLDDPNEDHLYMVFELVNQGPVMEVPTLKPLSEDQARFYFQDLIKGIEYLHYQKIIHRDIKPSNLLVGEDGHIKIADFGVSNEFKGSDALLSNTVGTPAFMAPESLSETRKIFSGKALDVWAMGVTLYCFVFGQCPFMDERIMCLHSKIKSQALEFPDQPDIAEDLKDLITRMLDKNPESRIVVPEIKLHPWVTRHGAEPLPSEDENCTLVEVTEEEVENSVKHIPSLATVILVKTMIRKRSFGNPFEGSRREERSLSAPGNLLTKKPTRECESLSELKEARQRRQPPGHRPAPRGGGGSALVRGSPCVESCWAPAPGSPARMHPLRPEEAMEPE
Chain of UniProt Q9BSQ5 (Q9BSQ5 whole entry, looked up): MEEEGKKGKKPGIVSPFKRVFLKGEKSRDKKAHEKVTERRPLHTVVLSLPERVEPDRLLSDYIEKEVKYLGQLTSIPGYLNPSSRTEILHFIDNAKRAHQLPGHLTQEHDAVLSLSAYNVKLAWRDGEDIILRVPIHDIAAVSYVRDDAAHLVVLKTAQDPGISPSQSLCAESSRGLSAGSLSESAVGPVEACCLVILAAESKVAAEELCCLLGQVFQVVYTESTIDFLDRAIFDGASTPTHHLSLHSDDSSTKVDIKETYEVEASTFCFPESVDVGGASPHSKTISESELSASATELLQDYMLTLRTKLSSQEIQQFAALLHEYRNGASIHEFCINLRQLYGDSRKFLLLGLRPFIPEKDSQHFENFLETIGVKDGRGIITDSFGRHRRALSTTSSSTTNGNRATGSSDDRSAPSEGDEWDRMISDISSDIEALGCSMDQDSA
Chain of UniProt P55060 (P55060 whole entry, looked up): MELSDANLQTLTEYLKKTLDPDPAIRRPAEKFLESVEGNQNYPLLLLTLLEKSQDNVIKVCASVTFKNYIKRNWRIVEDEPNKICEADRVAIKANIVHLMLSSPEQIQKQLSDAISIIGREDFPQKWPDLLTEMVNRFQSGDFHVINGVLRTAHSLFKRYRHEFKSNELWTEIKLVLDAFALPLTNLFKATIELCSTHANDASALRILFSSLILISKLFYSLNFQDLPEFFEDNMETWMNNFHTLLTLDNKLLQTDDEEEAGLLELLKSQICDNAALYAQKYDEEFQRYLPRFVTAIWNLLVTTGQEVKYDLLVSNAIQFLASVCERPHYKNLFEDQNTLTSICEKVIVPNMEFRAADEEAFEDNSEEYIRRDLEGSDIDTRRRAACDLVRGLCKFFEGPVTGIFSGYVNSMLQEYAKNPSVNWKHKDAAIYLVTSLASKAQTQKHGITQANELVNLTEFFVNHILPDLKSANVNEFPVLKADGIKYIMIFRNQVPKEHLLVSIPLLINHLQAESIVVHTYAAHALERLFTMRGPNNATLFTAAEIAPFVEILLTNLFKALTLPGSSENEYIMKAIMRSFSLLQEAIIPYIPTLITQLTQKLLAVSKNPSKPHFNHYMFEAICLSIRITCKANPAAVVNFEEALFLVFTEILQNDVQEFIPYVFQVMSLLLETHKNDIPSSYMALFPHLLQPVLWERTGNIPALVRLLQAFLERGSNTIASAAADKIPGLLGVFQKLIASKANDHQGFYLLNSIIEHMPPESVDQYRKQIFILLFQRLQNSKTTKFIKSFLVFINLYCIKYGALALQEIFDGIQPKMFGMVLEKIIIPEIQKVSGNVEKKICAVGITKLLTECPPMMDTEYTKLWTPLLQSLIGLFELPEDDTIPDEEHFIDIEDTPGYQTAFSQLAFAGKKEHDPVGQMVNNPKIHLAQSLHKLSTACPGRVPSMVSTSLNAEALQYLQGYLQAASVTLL
Chain of UniProt P35790 (P35790 whole entry, looked up): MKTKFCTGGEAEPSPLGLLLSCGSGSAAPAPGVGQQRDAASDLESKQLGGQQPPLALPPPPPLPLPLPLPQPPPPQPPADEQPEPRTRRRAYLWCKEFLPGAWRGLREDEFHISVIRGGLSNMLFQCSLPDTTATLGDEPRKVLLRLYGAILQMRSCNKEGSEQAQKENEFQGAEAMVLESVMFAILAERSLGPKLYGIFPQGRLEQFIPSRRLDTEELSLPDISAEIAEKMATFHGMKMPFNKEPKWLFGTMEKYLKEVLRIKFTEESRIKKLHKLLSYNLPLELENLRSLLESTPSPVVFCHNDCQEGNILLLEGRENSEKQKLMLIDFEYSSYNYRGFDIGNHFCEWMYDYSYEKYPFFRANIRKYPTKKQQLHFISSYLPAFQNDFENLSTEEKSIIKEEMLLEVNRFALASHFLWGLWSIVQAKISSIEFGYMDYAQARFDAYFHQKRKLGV
Chain of UniProt P08962 (P08962 whole entry, looked up): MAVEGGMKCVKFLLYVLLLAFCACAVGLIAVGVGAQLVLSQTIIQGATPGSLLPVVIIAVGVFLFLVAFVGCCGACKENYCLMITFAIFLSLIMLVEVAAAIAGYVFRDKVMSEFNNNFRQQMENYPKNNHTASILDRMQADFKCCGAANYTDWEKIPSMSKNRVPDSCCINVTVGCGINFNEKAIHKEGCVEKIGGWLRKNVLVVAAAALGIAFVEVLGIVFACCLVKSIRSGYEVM
Chain of UniProt Q14061 (Q14061 whole entry, looked up): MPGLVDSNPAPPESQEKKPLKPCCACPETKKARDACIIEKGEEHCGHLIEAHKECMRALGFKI

Row | Target | log2 fold change [1] | log2 fold change [2] | log2 fold change [3] | log2 fold change [4] | log2 fold change [5] | log2 fold change [6] | log2 fold change [7] | log2 fold change [8] | log2 fold change [9] | log2 fold change [10] | log2 fold change [11] | log2 fold change [12] | log2 fold change [13] | log2 fold change [14] | log2 fold change [15] | log2 fold change [16] | log2 fold change [17] | log2 fold change [18] | log2 fold change [19] | log2 fold change [20]
1 | CRYM-AS1 (UniProt A6NIL9) | 0.2 | -0.077 | -0.132 | -0.08 | -0.035 | -0.299 | -0.079 | -0.024 | -0.144 | 0.022 | 0.063 | 0.048 | -0.023 | -0.426 | -0.108 | -0.28 | -0.015 | -0.189 | 0.114 | 
2 | CAMKK2 (UniProt Q96RR4) | 0 | 0.106 | -0.045 | -0.182 | 0.093 | -0.221 | 0.15 | 0 | 0.086 | -0.204 | 0.04 | -0.144 | -0.008 | 0.226 | 0 | -0.14 | -0.083 | 0.102 | -0.024 | -0.076
3 | COQ7 (UniProt Q99807) | 0.113 | -0.163 | 0.062 | 0.007 | 0.067 | -0.359 (active) | -0.05 | 0.019 | 0.009 | -0.181 | -0.168 | -0.062 | 0.006 | -0.103 | -0.006 | -0.033 | 0.055 | 0.095 | 0.055 | 0.029
4 | COX17 (UniProt Q14061) | 0.026 | 0.164 | 0.206 | -0.072 | 0.256 | -0.11 | 0.005 | -0.021 | -0.037 | 0.137 |  | 0.078 | -0.091 | -0.051 | 0.016 | -0.162 | 0.206 | -0.034 | 0.038 | 
5 | CHKA (UniProt P35790) | -0.022 | 0.075 | -0.034 | 0.046 | -0.002 | 0.009 | -0.013 | -0.012 | -0.011 | 0.048 | 0.123 | -0.023 | 0.178 | 0.149 | 0.07 | 0.088 | -0.02 | -0.081 | -0.024 | -0.026
6 | CSE1L (UniProt P55060) | 0.008 | -0.063 | 0.083 | -0.067 | 0.01 | -0.174 | 0.066 | 0.024 | -0.027 | -0.003 | -0.041 | 0.039 | -0.066 | -0.026 | -0.08 | 0.012 | -0.005 | 0.007 | 0.068 | -0.101
7 | CCM2 isoform 2 (UniProt Q9BSQ5) | 0.088 | -0.022 | -0.016 | 0.003 | -0.02 | 0.026 | 0.132 | -0.067 | 0.013 | -0.043 | -0.059 | -0.038 |  |  | -0.003 |  | 0.043 | -0.021 | -0.061 | -0.024
8 | CFAP36 isoform 2 (UniProt Q96G28) | -0.013 | -0.201 | 0.078 | -0.394 (active) | 0.133 | -0.048 | 0.587 (active) | -0.007 | 0.096 | -0.053 | 0.022 | -0.055 |  |  | 0.014 |  | -0.047 | 0.128 | 0 | 0.002
9 | CD63 (UniProt P08962) | 0.039 | -0.076 | 0.009 | -0.013 | 0.014 | -0.023 | -0.007 | -0.022 | 0.033 | -0.092 | -0.069 | -0.059 | -0.023 | 0.074 | 0.021 | 0.002 | -0.047 | 0.002 | -0.003 | 0.043
